The record followed here is PubChem BioAssay AID540333 (Southern Research Specialized Biocontainment Screening …, 2011).

Structures are written as SMILES. The whole screen tested about 10,000 compounds, of which about 320 (3.2%) were called active. Rule as the data show it: active = CPE inhibition mostly above about 9.1% (no sharp cut-off); inactive = mostly below about 7.2%. Only a selection was taken, and actives are over-represented in it overall.

A short description of the test: antivirals protecting cells from dengue CPE – CPE readout, HTS (AID 540333). To be noted: Dengue virus CPE inhibition in host cells, at 20 µM; hits give high values.
As for `Nc1nonc1C(=O)NCCNS(=O)(=O)c1ccc(F)cc1`, the CPE inhibition entry is “inactive”.
Consider `COc1ccc(/C=C(\C#N)C(=O)OCC(=O)Nc2c(C)cccc2C)cc1`, for which the CPE inhibition entry is “inactive”.
Take `COc1ccc(N=C2SC(CC(=O)Nc3ccccc3F)C(=O)N2Cc2ccco2)cc1` (stereo not drawn): the CPE inhibition was 0.295% (inactive).
With `CC(C)OC(=O)/C(=C/c1ccc(Br)cc1)NC(=O)c1ccco1`, the CPE inhibition entry was “inactive”.
With `COC(=O)c1ccc(CSc2nnc(CS(=O)Cc3ccc(Br)cc3)n2-c2ccccc2)cc1` (stereo not drawn) the figure was 9.53% (inactive); with `O=S(=O)(c1ccc(Cl)cc1)N1CCN(C(=S)Nc2ccc(F)c(Cl)c2)CC1`, 13.6% (active).
In the case of `O=C(NCC1CCCO1)C(c1cccs1)N(Cc1ccccc1)C(=O)c1ccc(-c2ccccc2)[nH]1` (stereo not drawn), the CPE inhibition was 8.12% (inactive).
With `CC(C)(C)N1C(=O)[C@H]2[C@@H](c3ccc(Br)cc3)N3C(=O)N(c4ccccc4)C(=O)[C@@]3(C)[C@H]2C1=O` the figure was 2.17% (inactive); with `COC(=O)c1c(NC(=O)CN2CCC3(O)CCCCC3C2c2ccc(F)cc2)sc(C)c1C` (stereo not drawn), 27.5% (active); with `Cc1sc(NC(=O)c2ccccc2)c(C(c2ccc(Cl)cc2)N2CCN(CCO)CC2)c1C` (stereo not drawn), “inactive”.
Consider `Cc1nc2ccc(C(=O)O)cc2nc1C`, for which the CPE inhibition is 0.025% (inactive).
For the compound `CCCCCCCNC(=O)C1(CC2CC(c3cccc(Br)c3)=NO2)CCN(C(=O)C2(C)CC2)CC1` (stereo not drawn), the CPE inhibition was 2.1% (inactive).
Consider `O=C(CSc1nnc(-c2ccncc2)o1)NCc1ccccc1Cl`, for which the CPE inhibition entry is “inactive”.
As for `O=C(COC(=O)CC(c1ccccc1)c1ccccc1)Nc1cccc(F)c1`, the CPE inhibition result is “inactive”.
Take `CCN(Cc1ccccc1)c1ccc(/C=N/NC(=S)NC(C)C)cc1`: the CPE inhibition is 30.1% (active).
Next, `CCOC(=O)c1c(C)[nH]c(C)c1C(=O)COC(=O)/C=C/c1ccc(OC(F)F)cc1`: 10.1% (active); `Cc1ccc(NS(=O)(=O)c2ccc(OCC(=O)NCc3ccncc3)cc2)cc1`: 0.315% (inactive); `CCN1CCS/C1=C/C=C/C1=[N+](CC)CCS1`: 0.14% (inactive).
`Cc1ccccc1NC(=O)CSc1nc(N)c2c3c(sc2n1)CSC(C)(C)C3`: the CPE inhibition is 15.7% (active).
With `CCOc1ccc(N2C(=O)/C(=C/c3ccco3)N(C)C2=S)cc1` the figure was 3.13% (inactive); with `CC(=O)c1cccc(NC(=O)C(OC(=O)c2cccs2)c2ccccc2)c1` (stereo not drawn), 0.01% (inactive).
As to `COc1ccc(N2CCN(CC(=O)Nc3sccc3C#N)CC2)cc1`, the CPE inhibition result was “inactive”.
Next, `COc1ccccc1-c1nnc(NC(=O)C2=COCCO2)o1`: 0.3% (inactive); `S=C(NCCc1ccccc1)N/N=C/c1ccccc1Cl`: 18.4% (active); `CC(NS(=O)(=O)c1ccc2c(c1)OCCCO2)C(=O)O` (stereo not drawn): 0.55% (inactive).
With `CCOc1cccc(C2NC(=S)NC(C)=C2C(=O)Nc2ccccc2)c1` (stereo not drawn) the figure was 0.13% (inactive); with `COC(=O)[C@@]12CCCCN1[C@H](c1ccc(-c3ccccc3)cc1)[C@H]1C(=O)N(C)C(=O)[C@H]12`, 3.82% (inactive); with `O=C1N=C(N2CCCC2)CN1c1ccccc1`, 0.23% (inactive).
Regarding `CN(C)c1ccc(-c2nc3ccccn3c2/N=C/c2ccc(Br)cc2)cc1`, the CPE inhibition was 14.2% (active).
With `Cc1onc(-c2c(F)cccc2Cl)c1C(=O)NC(=S)NC1CCSC1=O` (stereo not drawn) the figure was 2.61% (inactive).
As for `CC1(C)CC(=O)C2=C(C1)NC1=C(C(=O)c3ccccc31)C2c1ccc(O)cc1` (stereo not drawn), the CPE inhibition is 2.13% (inactive).
With `CC(=O)c1ccc(N2Cc3ccccc3/C2=N\C(=O)Nc2ccccc2)cc1`, the CPE inhibition was 1.88% (inactive).
Consider `CC1CCCN(c2ccc(C(=O)NCc3ccc4c(c3)OCO4)cc2[N+](=O)[O-])C1` (stereo not drawn), for which the CPE inhibition was 0.66% (inactive).
Consider `CN(CC(=O)Nc1ccc(S(=O)(=O)N2CCCC2)cc1)Cc1ccc(Cl)cc1`, for which the CPE inhibition is 0.055% (inactive).
With `COc1nccnc1NS(=O)(=O)c1ccc(NC(=S)NC(=O)c2ccccc2)cc1` the entry was “inactive”.
With `CCCCNC(=O)c1onc(CSc2cccc(OC)c2)c1C(=O)NCCCC` the figure was 20.1% (active); with `Cc1ccc(S(=O)(=O)N2CCCCC2)cc1C(=O)OCC(=O)NC(=O)NC12CC3CC(CC(C3)C1)C2`, 0.11% (inactive); with `CCOC(=O)C(=NC1CCCCC1)NNc1cccc(C(F)(F)F)c1`, 5.4% (inactive).
As to `CC1CCc2c(C(=O)OCC(=O)Nc3cccc(S(=O)(=O)N4CCCCCC4)c3)csc2C1` (stereo not drawn), the CPE inhibition was 11.4% (active).
For the compound `Cc1cccc(NC(=S)N2CCCCC2)c1`, the CPE inhibition was 0.28% (inactive).
With `O=C(CSc1nnc(CNC(=O)C23CC4CC(CC(C4)C2)C3)n1-c1ccc(F)cc1)Nc1ccc(F)cc1` the figure was 3.73% (inactive); with `COC(=O)CNC(=O)C1Nc2ccc(OC(F)(F)F)cc2C2C=CCC12` (stereo not drawn), 0.595% (inactive).
Next, `CC(NC(=O)/C=C/c1cnc2ccccc2n1)C12CC3CC(CC(C3)C1)C2` (stereo not drawn): 12.8% (active); `C=CCc1ccc(OCCOc2cccc3cccnc23)c(OC)c1`: 1.16% (inactive); `COc1ccc(OCCCC(=O)Nc2cccc([N+](=O)[O-])c2C)cc1`: “inactive”.
As for `CCOC(=O)C(C)(C)N(Cc1ccc(C)cc1)S(=O)(=O)c1ccc(Cl)c([N+](=O)[O-])c1`, the CPE inhibition is 7.28% (active).
As for `O=C(CN1CCCCCCC1)N/N=C/c1ccccc1F`, the CPE inhibition was 0.805% (inactive).
With `O=C1C=C(c2cc(C(F)(F)F)cc(C(F)(F)F)c2)C[C@@H](c2ccc3c(c2)OCO3)C1` the figure was 17.9% (active).
Regarding `Cc1ccc(CN2CCc3c(OCc4ccc(F)cc4)cccc3C2=O)cc1`, the CPE inhibition is 23.2% (active).
Take `Cn1cc([N+](=O)[O-])c(C(=O)Nc2ccn(C34CC5CC(CC(C5)C3)C4)n2)n1`: the CPE inhibition is 9.72% (active).
With `O=C(Nc1ccc(F)cc1F)c1cc2ncc(CCCl)cn2n1` the figure was 0.045% (inactive).
Next, `Cc1nn(CCC(N)=O)c2nc(-c3cccs3)cc(C(F)(F)F)c12`: “inactive”; `O=C(C[n+]1cc(-c2ccccc2)n2c1CCC2)Nc1nc(-c2ccccc2)cs1`: 4.34% (inactive); `Cc1ccc(-n2c(=S)[nH]c3nc4c(cc3c2=O)COC(C)(C)C4)cc1`: “inactive”.
For `Cc1ccc(S(=O)(=O)NCCC(c2ccccc2)c2ccco2)cc1` (stereo not drawn), the CPE inhibition result was “inactive”.
In the case of `O=C(COC(=O)C1(c2ccccc2F)CCCC1)Nc1ncc(C(F)(F)F)cc1Cl`, the CPE inhibition is 0.45% (inactive).
Next, `O=C(CNc1cccc(C(F)(F)F)c1)N/N=C/c1cccc(Br)c1`: 9% (active); `Cc1ccc(-c2csc(N/N=C/c3ccco3)n2)c(C)c1`: “inactive”.
With `Cn1c(C=O)c(C#Cc2ccccc2)c2ccccc21` the entry was “inactive”.
Turning to `O=C(OC(c1ccccc1)c1nccc2ccccc12)c1cc([N+](=O)[O-])cc([N+](=O)[O-])c1` (stereo not drawn), the CPE inhibition was 0.39% (inactive).
Next, `CN(c1cccc(NC(=O)CN(c2cccc(Cl)c2)S(=O)(=O)c2ccc(Cl)cc2)c1)S(C)(=O)=O`: 11.8% (active); `CC(C)(C)c1ccc(C(=O)NCc2nnc(SCC(=O)N3CCCc4ccccc43)n2-c2ccccc2)cc1`: 5.59% (inactive); `Cc1cc(NC(=O)/C=C/c2ccc(Cl)cc2)no1`: “inactive”.
In the case of `O=C(C[n+]1cc(-c2ccc(F)cc2)n2c1CCC2)Nc1nc(-c2ccccc2)cs1`, the CPE inhibition is 0.55% (inactive).
Turning to `COC(=O)C(C)Sc1ncnc2c1c(-c1ccccc1)cn2-c1ccc(OC)cc1` (stereo not drawn), the CPE inhibition was 2.83% (inactive).
For `O=C(CSc1nc2ccc(Cl)cc2[nH]1)N1CCN(C(=O)c2ccco2)CC1`, the CPE inhibition was 0.04% (inactive).
Next, `COc1ccc(C(=O)NC(=S)N(CCC(C)C)c2c(N)n(Cc3ccccc3)c(=O)[nH]c2=O)cc1`: 0.675% (inactive).
Next, `CCOC(=O)/C=C/C(=O)OCC(=O)NC(c1ccccc1)c1ccccc1`: 0.285% (inactive); `c1ccc(-c2c3ccccc3nc3[nH]c4ccccc4c23)cc1`: 23.8% (active).
On to `COc1cc2c(cc1OC)C(C)N(C(=O)c1ccc(Br)o1)CC2` (stereo not drawn), for which the CPE inhibition result was “inactive”.
With `COc1ccc(CN(C)C2c3ccccc3-c3ccccc32)cc1` the figure was 1.16% (inactive); with `Cc1ccc(C(c2nnnn2C2CCCC2)N2CCc3ccccc32)cc1` (stereo not drawn), 18.1% (active).
For the compound `Cc1ccc(S(=O)(=O)N/N=C2/CCCCC2C2CCCCC2)cc1[N+](=O)[O-]` (stereo not drawn), the CPE inhibition was 0.01% (inactive).
For the compound `O=S(=O)(NC1CCCCC1Sc1ncccn1)c1ccccc1` (stereo not drawn), the CPE inhibition result is “inactive”.
Next, `O=C(COC(=O)C12CC3CC(CC(C3)C1)C2)Nc1nc2c(F)c(F)c(F)cc2s1`: 13.5% (active); `CCOc1ccccc1NC(=O)C(OC(=O)c1ccccc1NS(=O)(=O)c1cccs1)c1ccccc1` (stereo not drawn): 1.08% (inactive); `Cc1cc(NC(=O)CCc2ccccc2)c([N+](=O)[O-])cc1C`: “inactive”.
Next, `O=C(Nc1nc2ccccc2s1)c1cc(-c2ccco2)nc2ccccc12`: 5.33% (inactive); `CC(C)(C)[C@H]1C=C(C(=O)NCc2ccccc2)O[C@@H](OCCCCO)C1`: 0.655% (inactive).
Regarding `Cc1ccc(NC(=O)CSc2ncnc3ccccc23)cc1S(=O)(=O)N1CCCCC1`, the CPE inhibition was 2.42% (inactive).
Next, `Cc1ccc2c([N+](=O)[O-])cccc2n1`: “inactive”; `COc1cc(C(=O)NCC(c2ccco2)N(C)C)cc(OC)c1OC` (stereo not drawn): 0.055% (inactive).
With `COc1cc(SC)ccc1C(=O)NCCc1ccccc1` the figure was 0.785% (inactive); with `CCn1c(-c2c(Cl)c(C)nn2C)n[nH]c1=S`, “inactive”.
Next, `CC(/C=C/c1ccccc1F)=N\NC(=O)C(C)C`: 1.25% (inactive).
Consider `C/C(=N\NC(=O)c1cccc(S(=O)(=O)Nc2ccccc2Cl)c1)c1ccco1`, for which the CPE inhibition entry was “inactive”.
With `CC1CC(=O)N(c2ccc(NCc3ccc(Cl)cc3)c([N+](=O)[O-])c2)C1=O` (stereo not drawn) the figure was 0.275% (inactive).
For the compound `COc1ccc([C@@H]2C(C#N)=C(N)S[C@@H](c3ccccc3)[C@@H]2[N+](=O)[O-])cc1`, the CPE inhibition was 0.405% (inactive).
On to `COC(=O)c1ccc(C(=O)NC(=S)Nc2nc3c(s2)CCCC3)cc1`, for which the CPE inhibition was 0.85% (inactive).
Next, `COc1cccc(/C=C(/C(=O)OCC(=O)NC2CCCC(C)C2C)c2ccccc2)c1` (stereo not drawn): 28.3% (active); `COc1cccc(NCc2ccc([N+](=O)[O-])s2)c1`: “inactive”; `CN(c1ccccc1)S(=O)(=O)c1cccc(NC(=O)CSc2nncn2C)c1`: 0.35% (inactive).
With `CCC(=O)NC(=S)Nc1ccc(NC(=O)COc2ccccc2)cc1` the entry was “inactive”.
